Reference: PubChem BioAssay AID743287 (Broad Institute, 2014)
Hit rate of the full screen: of about 370,000 compounds, about 2,300 (0.62%) were called active.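 Rule for the calls: active = lowest replicate activation of at least 40%, so every replicate reaches that level; inactive = the rest.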 The entries come from a sample that favours actives as a whole.

Experiment: primary screen for activators of insulin secretion dependent on glucose, INS-1E cells, GLuc reporter luminescence (AID 743287);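 note: 0% = median of neutral control wells and 100% = median of IBMX positive control wells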
Details: INS-1E GLuc reporter insulin secretion, 2-3 h, at 16.6 µM, active compounds read high
In the case of `COCC(=O)N(C)C[C@H]1Oc2cc(C#CC(C)C)ccc2S(=O)(=O)N([C@H](C)CO)C[C@@H]1C`, the activation is reported as 1.27% (inactive).
For `N#Cc1cccc(-c2ccc([C@H]3[C@@H](CO)N[C@@H]3CNC(=O)C3CCC3)cc2)c1`, the activation was 7.07% (inactive).
In the case of `COc1ccc(CC(N)c2csc(NC(=O)Nc3ccc(C(C)C)cc3)n2)cc1` (stereo not drawn), the activation is reported as 193% (active).
In the case of `C[C@H]1CN([C@@H](C)CO)C(=O)c2cccc(NC(=O)Nc3ccc(C(F)(F)F)cc3)c2O[C@H]1CN(C)CC1CCCCC1`, the activation is reported as -0.988% (inactive).
With `COc1ccc(NC(=O)Nc2cccc3c2O[C@H](CN(C)Cc2ccncc2)[C@@H](C)CN([C@@H](C)CO)C3=O)cc1` the activation was 3.69% (inactive).
In the case of `O=C(CSc1nnnn1C1CCCC1)Nc1ccc2c(c1)OCCO2`, the activation is reported as 4.25% (inactive).
For `NC(Cc1ccc(F)cc1)c1csc(Nc2nncc3ccccc23)n1` (stereo not drawn), the activation was -32.2% (inactive).
In the case of `O=C(NCC[C@@H]1CC[C@@H](NS(=O)(=O)c2ccc(Cl)cc2)[C@@H](CO)O1)c1ccccc1F`, the activation is reported as 6.92% (inactive).
In the case of `C[C@@H]1CN([C@H](C)CO)S(=O)(=O)c2ccc(C3=CCCC3)cc2O[C@H]1CN(C)C(=O)CC1CC1`, the activation is reported as -5.57% (inactive).
In the case of `Cc1noc(C)c1NC(=O)N(C)C[C@@H]1Oc2c(NC(=O)CCCCCC(=O)Nc3ccccc3N)cccc2C(=O)N([C@H](C)CO)C[C@@H]1C`, the activation is reported as -5.82% (inactive).
With `Cc1cccc(CS(=O)(=O)c2ncc(Cl)c(C(=O)Nc3ccc(F)cc3)n2)c1` the activation was 44.8% (active).
For `CO[C@H]1CN(C)C(=O)c2cc(NC(C)=O)ccc2OC[C@H](C)N(C(=O)CN(C)C)C[C@@H]1C`, the activation was 13.5% (inactive).
In the case of `Cc1noc(C)c1NC(=O)Nc1ccc2c(c1)C(=O)N([C@@H](C)CO)C[C@H](C)[C@@H](CN(C)C)O2`, the activation is reported as 11.6% (inactive).
In the case of `CCOc1ncccc1C(=O)Nc1ccc(S(=O)(=O)Nc2nc(C)cc(C)n2)cc1`, the activation is reported as 65.9% (active).
For `CCC(=O)N1C[C@H](C)[C@H](OC)CN(C)C(=O)c2ccc(NC(=O)Nc3ccc(Cl)cc3)cc2OC[C@H]1C`, the activation was -31.9% (inactive).
For `C[C@@H]1CN([C@@H](C)CO)C(=O)c2cccc(N(C)C)c2O[C@H]1CN(C)S(=O)(=O)c1cccs1`, the activation was 4.92% (inactive).
In the case of `COc1ccccc1S(=O)(=O)N[C@H]1CC[C@@H](CC(=O)NCc2cc(F)cc(F)c2)O[C@H]1CO`, the activation is reported as 6.83% (inactive).
For `CN1C(=O)c2cc(NC(=O)Cc3ccccc3)ccc2OC[C@H]2O[C@H](CC(=O)NCc3ccc(Cl)cc3)CC[C@H]21`, the activation was -7.02% (inactive).
With `Cc1ccccc1NC(=O)COc1cccc2c1CCNC2=O` the activation was 23.1% (inactive).
For `O=C(Nc1ccccc1)c1nnsc1S(=O)(=O)c1ccc(Cl)cc1`, the activation was 48.4% (active).
With `COc1ccccc1S(=O)(=O)N[C@@H]1C=C[C@H](CC(=O)NCc2cccc(F)c2)O[C@H]1CO` the activation was 10.3% (inactive).
With `Nc1[nH]c(C(=O)c2ccccc2)c(-c2ccncc2)c1C(=O)NCc1cccc2ccccc12` the activation was 49.2% (active).
In the case of `CC1CN(Cc2ccccc2)C(=S)NC1=O` (stereo not drawn), the activation is reported as 41.2% (active).
In the case of `C[C@@H]1CN([C@H](C)CO)C(=O)c2cccc(NC(=O)CCCCCC(=O)Nc3ccccc3N)c2O[C@H]1CN(C)CC1CCCCC1`, the activation is reported as -3.22% (inactive).
